Compounds with a hit are over-represented: about 0.84% of the library has one in this group of screens.
SRC3 TRFRET art: TR-FRET detection interference compounds, artefact control for PPARgamma SRC-3 recruitment agonists, biochemical, TR-FRET ratio | 99,000 tested, 0.39% active | TR-FRET ratio at 8 µM | TR-FRET artefact counter-screen, PPARgamma/SRC-3 format; active compounds read high; in the data active = TR-FRET ratio above about 2000
PPARg SRC-2 ag: agonists of PPARg-SRC-2 recruitment, primary screen, biochemical, HTS | Peroxisome proliferator-activated receptor gamma (Homo sapiens), P37231 | PPARgamma LBD-SRC-2 recruitment | activation, % at 8 µM | 200,000 tested, 0.34% active;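 note: 0% = vehicle and 100% = reference agonist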
Target sequence (P37231 whole entry, looked up, the tested form may be a part): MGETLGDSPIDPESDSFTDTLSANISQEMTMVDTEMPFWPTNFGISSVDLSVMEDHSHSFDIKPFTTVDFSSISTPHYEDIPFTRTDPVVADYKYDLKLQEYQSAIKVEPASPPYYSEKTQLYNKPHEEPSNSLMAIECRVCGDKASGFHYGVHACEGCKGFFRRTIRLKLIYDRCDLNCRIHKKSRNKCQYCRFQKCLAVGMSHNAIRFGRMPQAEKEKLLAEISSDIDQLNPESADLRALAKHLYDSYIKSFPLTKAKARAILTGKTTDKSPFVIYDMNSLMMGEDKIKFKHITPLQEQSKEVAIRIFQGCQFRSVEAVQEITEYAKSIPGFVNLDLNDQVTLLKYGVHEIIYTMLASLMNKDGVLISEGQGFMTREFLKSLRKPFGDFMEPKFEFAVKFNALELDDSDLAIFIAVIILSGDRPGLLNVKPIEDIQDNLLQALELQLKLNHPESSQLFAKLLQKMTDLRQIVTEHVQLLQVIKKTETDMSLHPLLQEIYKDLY
TR-FRET SRC-2 ct: TR-FRET signal artefacts, primary screen, artefact control for PPARgamma SRC-2 agonist project, biochemical | AID 1049, 2008 | TR-FRET ratio at 8 µM | 200,000 tested, 0.4% active | TR-FRET artefact counter-screen; active compounds read high; in the data active = TR-FRET ratio above about 2000
PPARg SRC-3 ag: PPARgamma agonists recruiting SRC-3 coactivator, primary screen, biochemical. biochemical PPARgamma/SRC-3 coactivator recruitment assay. AID 731, 2007. Peroxisome proliferator-activated receptor gamma (Homo sapiens), P37231. 200,000 tested, 0.26% active. activation, % at 8 µM; in the data active = activation above about 23%;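 note: 0% = DMSO and 100% = reference agonist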
SRC1 TRFRET art: TR-FRET detection interference compounds, primary screen, artefact control for PPARgamma SRC-1 recruitment agonists, biochemical, TR-FRET emission ratio; AID 1051, 2008; 99,000 tested, 0.34% active; TR-FRET detection artefact counter-screen; active compounds read high; TR-FRET ratio at 8 µM; in the data active = TR-FRET ratio above about 2300
PPARg SRC-1 ag: PPARgamma agonists recruiting SRC-1 coactivator, primary screen, biochemical; PPARgamma-SRC-1 coactivator recruitment biochemical assay; activation, % at 8 µM; 200,000 tested, 0.41% active; AID 631, 2007; in the data active = activation above about 19%;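 note: 0% = DMSO and 100% = reference agonist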
PPARg SRC2 ag: agonists of PPARgamma SRC-2 coactivator recruitment, confirmation, biochemical, HTS; shares compounds with PPARg SRC-3 ag; biochemical SRC-2 recruitment by PPARgamma; activation, % at 8 µM; 790 tested, 52% active;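 note: 0% = vehicle alone and 100% = reference agonist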
PPARg SRC1 conf: PPARgamma agonists recruiting SRC-1 coactivator, confirmation, biochemical; shares compounds with PPARg SRC-3 ag; PPARgamma–SRC-1 coactivator recruitment biochemical assay; activation, % at 8 µM; 790 tested, 43% active; AID 1300, 2008; in the data active = activation above about 20%;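 note: 0% = vehicle wells and 100% = reference agonist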
PPARg SRC3 conf: PPARgamma-driven SRC-3 coactivator recruitment agonists, confirmation, biochemical. shares compounds with PPARg SRC-3 ag. biochemical PPARgamma-SRC-3 coactivator recruitment, agonist mode. activation, % at 8 µM. 790 tested, 29% active. AID 1301, 2008; in the data active = activation above about 24%;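 note: 0% = vehicle wells and 100% = reference agonist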
Active calls of the source: *. Cut-off read from the data, not from the text of the source, unless noted: active = activation above about 22%; inactive = the rest.

`Cn1c(=O)cc(SCC(=O)NCCCN2CCOCC2)c2ccc(Cl)cc21` gave PPARg SRC-2 ag 64.9*, TR-FRET SRC-2 ct 2615*, PPARg SRC-3 ag 83.2*, PPARg SRC-1 ag 59.9*, PPARg SRC2 ag 46.9*, PPARg SRC1 conf 30.7* and PPARg SRC3 conf 32.2*.
Cc1ccc(S(=O)(=O)N(c2nc(NC(C)C)nc(NC(C)C)n2)n2cnnc2)cc1 was read as SRC3 TRFRET art 1525, PPARg SRC-2 ag 23.7*, TR-FRET SRC-2 ct 1703, PPARg SRC-3 ag 0.7, SRC1 TRFRET art 1915, PPARg SRC-1 ag 9.8, PPARg SRC2 ag 5.9, PPARg SRC1 conf 3.6 and PPARg SRC3 conf 2.1.
`CCOC(=O)c1sc2ncnc(NCc3ccco3)c2c1C` gave PPARg SRC-2 ag 22.8*, TR-FRET SRC-2 ct 1926, PPARg SRC-3 ag 30.0*, PPARg SRC-1 ag 9.2, PPARg SRC2 ag 18.7, PPARg SRC1 conf 15.9 and PPARg SRC3 conf 10.1.
Cc1nn(Cc2ccccc2Cl)c(C)c1C(=O)NCCN1C(=O)S/C(=C\c2ccccc2)C1=O was read as SRC3 TRFRET art 1547, PPARg SRC-2 ag 18.4, TR-FRET SRC-2 ct 1519, PPARg SRC-3 ag 22.9*, SRC1 TRFRET art 1779, PPARg SRC-1 ag 23.2*, PPARg SRC2 ag 5.9, PPARg SRC1 conf 21.8* and PPARg SRC3 conf 13.8.
CN(C)c1ccc(N/C=C/C(=O)C(C)(C)C)cc1 was read as PPARg SRC-2 ag 80.6*, TR-FRET SRC-2 ct 2723*, PPARg SRC-3 ag 70.1*, PPARg SRC-1 ag 12.8, PPARg SRC2 ag 7.0, PPARg SRC1 conf 9.5 and PPARg SRC3 conf 7.2.
O=[N+]([O-])c1ccc(N/N=C/c2ccc[nH]2)cc1 was read as SRC3 TRFRET art 1831, PPARg SRC-2 ag 27.5*, TR-FRET SRC-2 ct 1763, PPARg SRC-3 ag 12.3, SRC1 TRFRET art 2294, PPARg SRC-1 ag 16.7, PPARg SRC2 ag 6.0, PPARg SRC1 conf 7.6 and PPARg SRC3 conf 5.0.
`Oc1ccc(Br)cc1C=Nc1cccn2cc(-c3ccccc3)nc12` gave SRC3 TRFRET art 1820, PPARg SRC-2 ag 22.5*, TR-FRET SRC-2 ct 1895, PPARg SRC-3 ag 11.0, SRC1 TRFRET art 1670, PPARg SRC-1 ag 19.0, PPARg SRC2 ag 17.4, PPARg SRC1 conf 16.5 and PPARg SRC3 conf 13.7.
For CC1CN(C(=O)N2CCCCC2)CCN1C(=O)N1CCCCC1 (stereo not given) the results were SRC3 TRFRET art 1478, PPARg SRC-2 ag 2.7, TR-FRET SRC-2 ct 1506, PPARg SRC-3 ag -3.8, SRC1 TRFRET art 1847 and PPARg SRC-1 ag 2.3.
`COc1ccc2oc(C(=O)CCC(=O)O)c(N)c2c1` gave PPARg SRC-2 ag 8.6, TR-FRET SRC-2 ct 1609, PPARg SRC-3 ag 17.9 and PPARg SRC-1 ag 0.3.
COC(=O)c1ccc2nc(NC(=O)C(C)(C)C)sc2c1 was read as SRC3 TRFRET art 1523, PPARg SRC-2 ag 1.8, TR-FRET SRC-2 ct 1681, PPARg SRC-3 ag 5.4, SRC1 TRFRET art 1915 and PPARg SRC-1 ag 1.2.
For CCCCNC(=O)CSc1nc(CCC)nc2ccccc12 the results were SRC3 TRFRET art 1690, PPARg SRC-2 ag 5.9, TR-FRET SRC-2 ct 1519, PPARg SRC-3 ag 30.7*, SRC1 TRFRET art 2029, PPARg SRC-1 ag 30.7*, PPARg SRC2 ag 15.1, PPARg SRC1 conf 23.8* and PPARg SRC3 conf 14.0.
